Experimental findings from ChEMBL document CHEMBL4296182, “CO-ADD screening of NIH NCI Diversity Set V” are described below.

Entries with a potency or affinity are not part of this list.

This assay has as its system Cryptococcus neoformans. Particulars: Concentration 20 uM; ASSAY_TEST Inhibition of Fungal Growth; detection method Resazurin; Absorption (OD600-OD570); plate type 384well; NBS; CORNING #3640. Background: The colour change of resazurin is a common sign of viable cells or microbes.
With `CCOC(=O)N1C/C(=C\c2ccccc2)C(=O)/C(=C/c2ccccc2)C1`, the Inhibition (usually the relative decrease from the control value, in per cent) was -7.05%. Regarding `O=C(Nc1ccc(Br)cc1)Nc1ccccc1Cl`, the Inhibition was -9.14%. Take `N#C/C(=C\c1ccc(C#N)cc1)C(=O)c1ccccc1`: the Inhibition is -10.85%. The result for `Nc1ccc(-c2nc3nc(N)nc(N)c3nc2-c2ccc(N)cc2)cc1` reads -7.52%; that for `Cc1cc(=O)oc2cc(OS(C)(=O)=O)ccc12`, -11.39%. As for `Nc1ccc(OC(=O)Nc2ccc(O)cc2)cc1`, the Inhibition is on record as 12.42%. The result for `CCOC(=O)/C(C#N)=C/c1cccc(C)c1` reads -0.16%; that for `Cc1nc(S)nc(O)c1CCC1OCCO1`, -7.17%; that for `N#CC1C(=O)NC(=O)C(C#N)C12CCCC(C(F)(F)F)C2` (centres undefined), -0.69%.

Take `O=C1c2cc([N+](=O)[O-])ccc2-c2cc(Br)c(NC(=NO)C(F)(F)F)cc21`: the Inhibition is recorded as -6.6%. As to `O=C(Nc1ccc(F)cc1)OCCOc1ccc(Br)cc1`, the Inhibition is on record as 3.63%. The result for `O=C(O)CCC1(c2ccccc2)NC(=O)NC1=O` (centres undefined) reads -9.46%; that for `CCOC(=O)c1c(C)nc(C)c(C(=O)OCC)c1-c1ccc(OC)cc1`, 19.28%. Turning to `O=C(Nc1ccc2ccccc2c1)c1cccc(F)c1`, the Inhibition was -2.23%. Consider `CCOC(=O)c1c(N)ssc1=S`, for which the Inhibition is -3.18%. Take `O=C(Nc1ccc(C2=NCCCN2)cc1)Nc1ccc(C2=NCCCN2)cc1`: the Inhibition is -6.84%. The result for `CCOC(=O)/C=C/c1ccc(C(=O)OCC)[nH]1` reads 8.93%; that for `CCOC(=O)c1nc(SC)n(C)c1C(=O)OCC`, -13.08%; that for `c1ccc(CSc2nc3c[nH]cnc-3n2)cc1`, 13.03%. The result for `CNC1(C(N)=O)CCNCC1` reads -6.49%. With `O=c1[nH]nc(-c2cc(-c3ccccc3)nc3ccccc23)o1`, the Inhibition was -2.09%. Consider `CC(C)(C)c1ccc(OC(=O)c2ccccc2)cc1`, for which the Inhibition is recorded as -15.41%. The result for `NC(=O)c1cc(Br)cc(C2CCCCC2)c1O` reads -10.76%; that for `CC(=O)NS(=O)(=O)c1ccc2sc(C)nc2c1`, -4.98%. As for `CCNc1ccccc1C(=O)O`, the Inhibition was found to be 2.27%. Turning to `CN(C)c1ccc(/C=C2/C=C(c3ccc4c(c3)CCCC4)OC2=O)cc1`, the Inhibition was 1.53%.

As to `CSc1cccc(NC(=O)Nc2ccccc2C(N)=O)c1`, the Inhibition is listed as -13.91%. In the case of `CCn1c2ccccc2nc2cc3c(cc21)c(Cl)c(=O)c1ccccc13`, the Inhibition is -5.64%. The result for `Cc1ccc(NC(=S)NC(=O)c2ccccc2)cc1NC(=S)NC(=O)c1ccccc1` reads 1.39%; that for `CN1N=C/C(=C/NC(N)=O)C1=O`, -3.93%. Regarding `O=C(Nc1ccc(Cl)c(Cl)c1)Nc1ccccc1O`, the Inhibition came out at 15.14%. Consider `CC(=O)OCC1OC(COC(C)=O)(c2ccc(C)cc2)C(OC(C)=O)C1OC(C)=O` (centres undefined), for which the Inhibition is -5.49%. The result for `Cc1ccc(NC(=O)N2CCCCC2)cc1NC(=O)N1CCCCC1` reads 1.83%; that for `Nc1nc(N)nc(-c2ccccc2-c2nc(N)nc(N)n2)n1`, -8.57%; that for `O=C(O)CCC(=O)OCCN(Cc1ccc(Oc2ccc([N+](=O)[O-])cc2)cc1)C(=O)C(Cl)Cl`, -1.27%.

For `COC1OC(CO)C(N=C(C)C)C1O` (centres undefined), the Inhibition is -10.33%. For `COc1cccc(/C=C2\CCc3ccccc3C2=O)c1`, the Inhibition was -15.01%. Turning to `O/N=C(/c1ccccc1)c1ccc2c3c(cccc13)CC2`, the Inhibition is given as -8.52%. For the molecule `Cc1nc(C(N)=O)nc2ccccc12`, the Inhibition was 1.62%.
